# Measurements from PubChem BioAssay.
# Activity calls are given as the source filed them. No stated cut-off is given here; in the data, active means plate-normalised HSF1 focus index below about 0.46; inactive means the rest.
# Assay: modifiers of HSF1 nuclear foci, imaging, Selleck Cancer Library (AID 1347162)
# Details: human cells, at 10 µM; SSMD: measured here: HSF1 foci SSMD mean; cell count: measured here: cell number; plate-normalised HSF1 focus index: stronger effect = lower value
compound,measurement,value
CCC(C)(C)C(=O)O[C@H]1C[C@@H](C)C=C2C=C[C@H](C)[C@H](CC[C@@H]3C[C@@H](O)CC(=O)O3)[C@H]21,SSMD,1.41
same,cell count,7420
same,plate-normalised HSF1 focus index,1.09 (inactive)
